# Source: PubChem
# HttQ103 aggreg: inhibitors of mutant huntingtin aggregate formation in PC12 cells. Potency, µM (doses to about 46.1 µM), for the others: at the top dose activity change, negative = inhibition, actives largely listed as inhibitors. PC12 HttQ103-GFP aggregates, Acumen cytometry, 40 h. 1.1% of 220,000 active; further: potency means the concentration at half of the fitted maximal effect; on the % scale 0 is the no-effect control and ±100 the full control effect; nearly all actives have a fitted effect of over 60% in size
#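 Inducible Q103 Huntingtin exon 1–GFP PC12 line, 1500 cells/well in phenol red free DMEM with 5% equine and 5% calf serum. Tebufenozide 100 nM induced expression; compounds titrated; aggregates quantified by cytometry.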
# HTT ATP protect: Huntington cell model cytoprotection by ATP luminescence; PC12 HTT-Q103 induced, cytoprotection, ATP luminescence, 40 h; Potency, µM (titrated, usually from 56.4 µM), for inactives: cytoprotection (ATP increase), actives largely listed as activators; 0.14% of 230,000 active; further: potency means the concentration at half of the fitted maximal effect; % of control where 0% means no effect; nearly all actives have a fitted effect of over 45% in size
#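 Rat PC12, Q103 Htt exon1-GFP fusion, ecdysone promoter; tebufenozide inducer 100 nM final; compound titration; qHTS, 1500 cells/well; ATPlite luminescent read.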
# PNC inhibitor: blocks assembly of the perinucleolar compartment; PC3M PTB-GFP, PNC prevalence imaging, 16 h; active compounds read low; 3.1% of 140,000 active; activity change (PNC), negative = inhibition, % at 10 µM;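 active means readout at or below -70, meaning at least 70% loss of cells showing the perinucleolar compartment, a nuclear body marking cancer cells; inconclusive means readout between -30 and a set limit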;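 further: plate controls were DMSO wells for no effect and camptothecin positive control wells for full effect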
#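 Read-out is percentage of cells bearing a perinucleolar compartment, from automated 20x imaging of fixed, Hoechst-stained PC3M PTB-GFP cells. Cells were seeded 4 h, then exposed 16 h to compound (23 nl of library stock) in duplicate plates.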
# Active calls of the source: *; ? = inconclusive; . = no result shown; ! = not active in a repeat; [ ] = another dose, or the depositor's remark. The entries come from a sample that favours hits as a whole. Unless noted, the call rests on the fitted dose curve; in most records, active means well fitted curve in the direction sought with a large enough effect; inconclusive means small, poorly fitted or top-dose-only effect, or another doubt; inactive means no such curve, though single readings can be large; an effect the other way counts as inactive or inconclusive.
SMILES,HttQ103 aggreg,HTT ATP protect,PNC inhibitor
COc1cc2c(cc1OC)C(C(=O)NCCC(C)C)C1CCCCN1C2=O (stereo not drawn),8.0%,2.4%[10 µM],-119.3*
Cc1cc(OC(=O)N(C)C)n(-c2ccccc2)n1,4.8%[9.22 µM],7.6%[10 µM],.
COc1cc2c(cc1OC)C(C(=O)NC(C)C)C1CCCCN1C2=O (stereo not drawn),-21.7%[9.22 µM],6.9%[10 µM],.
O=C(CN1CCN(Cc2ccc(Cl)cc2)C1=O)N1CCC2(CC1)OCCO2,-13.9%,4.8%,46.1
C1CCC(NC2CCCCC2)CC1,-8.6%,-12.1%,.
Clc1ccc(N2CCNCC2)nn1,23.2%,-26.6%,.
O=C1NC(=O)N(CCC2=CCCCC2)C(=O)/C1=C\c1cccs1,29.8%,-8.7%[10 µM],-85.6*
CC1CC[C@@]2(OC1)OC1C(O)C3C4CC[C@H]5CC(O[C@@H]6O[C@@H](CO)[C@H](OC7OC(CO)C(O)C(OC8OCC(O)C(O)[C@H]8O)[C@@H]7O[C@@H]7OC(CO)[C@H](O)[C@@H](O[C@@H]8OC(CO)C(O)C(O)C8O)C7O)C(O)C6O)C(O)C[C@]5(C)C4CC[C@]3(C)C1C2C (stereo partly drawn),.,-338.9%,.
CCOC(=O)[C@@]1(C#N)[C@@H]2C=CC(C(N)=O)=CN2[C@@H](C(N)=O)[C@@H]1c1cccc(Cl)c1,2.0%,-23.1%,?
Cc1ccc(-c2nc3ccccc3c(=O)n2-c2cccc(C)n2)cc1,19.6%[9.22 µM],4.9%[10 µM],.
CCCCCCCCCCCCCCCC(=O)OC[C@H](COP(=O)([O-])OCC[N+](C)(C)C)OC(C)=O,.,4.9%,.
Cc1cc(C)[n+](C2C3CC4CC(C3)CC2C4)o1 (stereo not drawn),0.4%,-37.7%[0.074 µM],?
CCCCn1c(O)c(C(CC)=NC(C)c2ccccc2)c(=O)[nH]c1=O (stereo not drawn),11.1%[9.22 µM],-12.3%,16.2
O=c1c2ccccc2ncn1-c1ccc([N+](=O)[O-])c(C(F)(F)F)c1,-16.0%,6.3%[10 µM],-13.9
COc1cc2c(cc1OC)-c1c(O)c(OC)cc3c1[C@H](C2)N(C)CC3,.,-17.7%[1.9 µM],.
CC(=O)OCC(=O)[C@@H]1CC[C@H]2[C@H]3CC[C@H]4C[C@@H](O)CC[C@]4(C)[C@@H]3C(=O)C[C@@]12C,11.2%[20.6 µM],12.9%[17.1 µM],.
Cc1cccc(CN2CCCC(C(=O)c3cccc(OC(C)C)c3)C2)n1 (stereo not drawn),16.1%[9.22 µM],33.2%[10 µM],.
Nc1cc(Cl)cc(C(=O)O)c1Cl,.,1.0%,.
COc1ccc2c3c([nH]c2c1)C(C)=NCC3,15.8µM*,-19.5%,38.0
CC(C)C[C@H](NP(=O)(O)O[C@@H]1O[C@@H](C)[C@@H](O)[C@@H](O)[C@H]1O)C(=O)N[C@@H](Cc1c[nH]c2ccccc12)C(=O)O,.,-10.6%[1.9 µM],.
N[C@@H](CCP(=O)(O)O)C(=O)O,.,-6.1%[10 µM],.
CC(=O)OC[C@]12C[C@H](OC(=O)CC(C)C)C(C)=C[C@H]1O[C@H]1[C@H](O)[C@@H](OC(C)=O)[C@@]2(C)[C@]12CO2,.,-320.0%,.
COC[C@@H]1OC(=O)c2coc3c2[C@]1(C)C1=C(C3=O)[C@H]2CCC(=O)[C@]2(C)C[C@@H]1OC(C)=O,.,-21.4%[1.9 µM],.
CCCCCCn1c(N)c(C(=O)NCCN2CCOCC2)c2nc3ccccc3nc21,31.6µM*,-27.1%[0.074 µM],-14.6
CCCCOCCCn1c(N)c(C(=O)OCCOC)c2nc3ccccc3nc21,12.6µM*,7.3%,-29.0
SMILES,HttQ103 aggreg,HTT ATP protect,PNC inhibitor
O=C(Nc1cccc(F)c1)N1CC2(CCN(C(=O)Oc3ccccc3)CC2)C1,.,9.7%,.
C=CCn1c(O)c(C(C)=Nc2ccc(N(CC)CC)cc2)c(=O)[nH]c1=O,15.1%,-10.8%[10 µM],-3.0
C=C1C(O)(c2ccccc2)C2CC[N+]1(C)CC2 (stereo not drawn),2.2%,0.2%,-13.2
CC(=O)OC[C@]12CCC(C)=C[C@H]1O[C@@H]1[C@H](O)[C@@H](OC(C)=O)[C@@]2(C)[C@]12CO2,0.1µM*,-76.1%[10 µM],.
O=[N+]([O-])c1ccc(N2CCCC2)c2ccncc12,22.4µM*,-36.9%,.
C=CCn1c(O)c(C(CC)=NC(C)c2ccccc2)c(=O)[nH]c1=O (stereo not drawn),-32.8%,9.8%,-94.4*
C=CCn1c(O)c(C(C)=Nc2ccc(N(C)C)cc2)c(=O)[nH]c1=O,16.3%,-18.9%,-90.7*
CC1=C2[C@@H]3OC(=O)[C@H](C)[C@H]3CC[C@@]2(C)C=CC1=O,.,-0.6%,.
C[As+](C)(c1ccc(Br)c([N+](=O)[O-])c1)c1ccc(Br)c([N+](=O)[O-])c1.O=[N+]([O-])O,.,1.1%[10 µM],.
N=c1c2c(n(Cc3ccc(Cl)cc3Cl)c3c1CCC3)CCCC2,6.31µM*,-48.7%,26.7
C[C@H]1CC[C@@H]2[C@@H](C)[C@H]3[C@H](C[C@H]4[C@@H]5CC=C6CC(O[C@@H]7O[C@H](CO)[C@H](O)[C@H](O[C@@H]8O[C@H](CO)[C@@H](O)[C@H](O)[C@H]8O)[C@H]7O[C@H]7O[C@@H](C)[C@H](O)[C@@H](O)[C@H]7O)CC[C@]6(C)[C@H]5CC[C@]34C)N2C1 (stereo partly drawn),22.4µM*,-101.8%,.
CCCCn1c(N)c(C(=O)OCCOC)c2nc3ccccc3nc21,-3.9%[9.22 µM],-4.9%[10 µM],.
NC(=O)c1cc([N+](=O)[O-])cc([N+](=O)[O-])c1,2.4%,-0.1%,.
O=c1c(O)c(-c2ccc(O)c(O)c2)oc2c(O)c(O)cc(O)c12,.,-74.9%,.
O=C(O)COc1ccccc1,19.6%,-29.6%,.
[O]=[Cr](=[O])([OH])[O][Cr](=[O])(=[O])[OH],?,-91.8%,.
COC(C(=O)C(O)C(C)O)C1Cc2cc3cc(OC4CC(OC5CC(O)C(OC)C(C)O5)C(OC(C)=O)C(C)O4)c(C)c(O)c3c(O)c2C(=O)C1OC1CC(OC2CC(OC3CC(C)(O)C(OC(C)=O)C(C)O3)C(O)C(C)O2)C(O)C(C)O1 (stereo not drawn),0.178µM*,-159.1%,.
Cc1cccc(-n2c(CN3C(=O)c4ccccc4C3=O)nc3ccccc3c2=O)n1,.,3.5%,.
CO[C@@H](COC(N)=O)C1=C(N2CC2)C(=O)C(C)=C(N2CC2)C1=O,5.01µM*,-97.9%,.
COC12C(COC(N)=O)C3=C(C(=O)C(C)=C(N)C3=O)N1CC1C2N1C (stereo not drawn),10.4%[9.22 µM],-26.9%[10 µM],.
CCCCCn1c(N)c(C(=O)NCCN2CCOCC2)c2nc3ccccc3nc21,?,-16.4%[10 µM],14.4
C=Cc1ccc(Cn2c(C(=O)O)c(C=O)c3ccccc32)cc1,-8.7%,-10.3%,.
Clc1cncc(N2CCNCC2)n1,.,0.159µM*!,.
Cn1cccc1/C=C1\C(=O)NC(=O)N(CCC2=CCCCC2)C1=O,9.2%,1.2%[10 µM],?
CN1CCN(Cc2ccc(N)cc2)CC1,2.5%[9.22 µM],20.1%[10 µM],.
SMILES,HttQ103 aggreg,HTT ATP protect,PNC inhibitor
Cc1ccc(-c2nc3ccccc3c(=O)n2-n2cccc2)cc1,-7.6%,-16.9%,14.1
O=[N+]([O-])c1ccc(N2CCNCC2)c2ncccc12,18.3%,4.6%[10 µM],0.7
CCC(=O)c1cc(F)c(N2CCN(CC)CC2)cc1C,-1.0%[9.22 µM],5.3%,49.8
CC(C)(C)c1cc([N+](=O)[O-])cc(C(C)(C)C)c1O,7.94µM*,-33.4%,.
Cc1nn(Cc2ccc(Cl)cc2Cl)c(Cl)c1C(=O)O,-4.5%,16.2%,.
Cc1cc2ccccc2n1CCNC(=O)COc1ccccc1,?,28.1%[10 µM],-103.4*
COc1ccc2c(c1)[nH]c1c(C)nccc12,.,-92.7%,.
